POLH inh: inhibitors of human DNA polymerase eta; Q9Y253; recombinant Pol eta, fluorescent DNA replication assay; Potency, µM (top dose mostly 114 µM), without a hit: at the highest dose activity change, negative = inhibition, usual class: inhibitors; 1.2% of 390,000 active; AID 588591; further: on the % scale 0 is the no-effect control and ±100 the full control effect
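Pol eta at 10 nM preincubated with compounds 15 min at room temperature; reaction started with fluorescent substrate (50 nM final) and read kinetically at 0 and 10 min.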
FEN1 inhibitor: human FEN1 inhibition. AID 588795. 0.35% of 390,000 active. P39748. Potency, µM (top dose mostly 114 µM), for the others: at the top dose activity change, negative = inhibition, most hits filed as inhibitors. Recombinant FEN1 flap cleavage, fluorescence, 15 min; further: on the % scale 0 is the no-effect control and ±100 the full control effect; nearly all actives have a fitted effect of over 65% in size
Target sequence (P39748 whole entry, looked up): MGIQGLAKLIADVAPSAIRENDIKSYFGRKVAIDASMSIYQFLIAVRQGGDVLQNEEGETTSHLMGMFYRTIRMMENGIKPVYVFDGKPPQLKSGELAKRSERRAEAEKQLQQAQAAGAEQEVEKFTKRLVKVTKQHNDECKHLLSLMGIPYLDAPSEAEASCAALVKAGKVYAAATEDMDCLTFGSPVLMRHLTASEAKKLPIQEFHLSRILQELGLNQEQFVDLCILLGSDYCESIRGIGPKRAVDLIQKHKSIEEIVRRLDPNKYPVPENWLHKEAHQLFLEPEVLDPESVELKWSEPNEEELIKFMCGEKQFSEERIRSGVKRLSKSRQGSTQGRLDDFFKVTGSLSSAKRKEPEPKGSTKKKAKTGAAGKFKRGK
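Reaction started by adding substrate (50 nM final) to 10 nM enzyme after 15 min room-temperature compound preincubation. Reads at 0 and 15 min, with data normalized and fitted to a four-parameter Hill equation.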
POLI inh: inhibitors of human DNA polymerase iota; Pol iota fluorescent replication assay, 10 min; Potency, µM (highest dose often 115 µM), for inactives: at the highest dose activity, negative = inhibition, most hits filed as inhibitors; 1% of 390,000 active; AID 588590
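Pol iota at 10 nM preincubated 15 min with compounds at room temperature; reaction started with fluorescent substrate, 50 nM final. Fluorescence read kinetically at 0 and 10 min; buffer-only wells as negative control.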
Pol beta inh: blocks human DNA polymerase beta activity; 1.3% of 340,000 active; AID 485314; Potency, µM (series often up to 114 µM), inactives show at the highest dose activity change, negative = inhibition, hits mostly inhibitors; P06746; Pol beta primer extension/strand displacement, fluorescence kinetic; further: on the % scale 0 is the no-effect control and ±100 the full control effect
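Curves were derived by four-parameter Hill fits of normalized qHTS data. The kinetic fluorescent primer-extension read was taken at 0 and 10 min after 50 nM substrate, following a 15 min room-temperature preincubation of 10 nM enzyme with compounds.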
WRN helicase inh: WRN helicase (human) inhibition. Potency, µM (doses to about 114 µM), inactives show at the highest dose activity change, negative = inhibition, hits mostly inhibitors. WRN helicase unwinding, fluorescent forked duplex, kinetic. AID 651768. 0.46% of 360,000 active; further: on the % scale 0 is the no-effect control and ±100 the full control effect; nearly all actives have a fitted effect of over 55% in size
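Kinetic fluorescence helicase assay: unwinding of a quenched forked DNA duplex (100 nM final) with 2 mM ATP final raises red fluorescence (525/598 nm). Compounds sat 15 min at room temperature with 20 nM WRN beforehand.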
Pol kappa inh: inhibitors of human DNA polymerase kappa; Q9UBT6; purified Pol kappa, fluorescent DNA synthesis assay, 10 min; Potency, µM (series often up to 107 µM), without a hit: top-dose activity, negative = inhibition, hits mostly inhibitors; 0.53% of 400,000 active; further: on the % scale 0 is the no-effect control and ±100 the full control effect
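10 nM Pol kappa preincubated 15 min at room temperature with compounds, then reaction started with substrate at 50 nM final. Fluorescence read kinetically at 0 and 10 min; buffer-only wells served as negative control.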
* hit, by the source's call; [ ] = another dose, or the depositor's remark. Sampled rows, rich in hits. Any-hit rate of the full collection: about 2.4%. The call rests on the fitted dose curve; in most records, active means well fitted curve in the direction sought with a large enough effect; inconclusive means small, poorly fitted or top-dose-only effect, or another doubt; inactive means no such curve, though single readings can be large; an effect the other way counts as inactive or inconclusive. Potency means the concentration at half of the fitted maximal effect.

O=C(O)c1ccccc1C(=O)c1ccc(Sc2ccc(Cl)cc2)c([N+](=O)[O-])c1 was read as POLH inh -14%, FEN1 inhibitor -21%, POLI inh 15%, Pol beta inh 79µM*, WRN helicase inh 1% and Pol kappa inh 0%.
`COC(=O)\C(C(C)=O)=C(/C=C/C=C/N(C)C)N(C)C` gave POLH inh 14µM*, FEN1 inhibitor 5%, POLI inh inconclusive, Pol beta inh 22µM*, WRN helicase inh -20% and Pol kappa inh inconclusive.
O=c1[nH]c(Nc2nc3ccccc3o2)nc2c1CCCC2 was read as POLH inh -1%, FEN1 inhibitor 25%, POLI inh 6%, Pol beta inh 2%, WRN helicase inh -17%[57.1 µM] and Pol kappa inh -6%.
For O=C(N/N=C/C=C/c1ccccc1[N+](=O)[O-])c1cc(-c2cccnc2)nc2ccccc12 the results were POLH inh 0%, FEN1 inhibitor 8%, POLI inh inconclusive, Pol beta inh 3%, WRN helicase inh -7% and Pol kappa inh -40%.
`Cc1ncc(CO)c2c1Oc1nc(-c3ccccc3F)nc(SCC(=O)N(C)c3ccccc3)c1C2` gave POLH inh 79µM*, FEN1 inhibitor -14%, POLI inh inconclusive, Pol beta inh 15%, WRN helicase inh -8%[57.1 µM] and Pol kappa inh -8%.
`CCOC(=O)c1[nH]c2ccc(C)cc2c1NC(=O)CN1CCCCC1` gave POLH inh -12%, FEN1 inhibitor -7%, POLI inh 3%, Pol beta inh -12%, WRN helicase inh -5% and Pol kappa inh -12%.
Screening COc1ccc(-c2noc(-c3ccc(N4CCC(C)CC4)c([N+](=O)[O-])c3)n2)cc1OC returned POLH inh -6%, FEN1 inhibitor -12%, POLI inh -18%, Pol beta inh 79µM* and Pol kappa inh inconclusive.
Cn1nnnc1SCC1=C(C(=O)O)N2C(=O)[C@@H](NC(=O)[C@H](O)c3ccccc3)[C@H]2SC1 was read as POLH inh 1.3µM*, FEN1 inhibitor inconclusive, POLI inh 3.2µM*, Pol beta inh 10µM*, WRN helicase inh 25µM* and Pol kappa inh 1.6µM*.
For O=C(CNC(=O)C12CC3CC(CC(C3)C1)C2)NCc1ccccc1 the results were POLH inh 1%, FEN1 inhibitor 2%, POLI inh 45%, WRN helicase inh -18% and Pol kappa inh -15%.
Screening Cc1ccc(O)c(/C=N/NC(=O)Cc2ccc(Cl)cc2)c1 returned POLH inh 6%, FEN1 inhibitor -3%, POLI inh -6%, Pol beta inh 25µM*, WRN helicase inh -13% and Pol kappa inh -8%.
CC(=C/C(=O)O)/C(=C\c1ccc(Br)o1)C(=O)O was read as POLH inh -7%, FEN1 inhibitor 0%, POLI inh 23%, Pol beta inh -6%, WRN helicase inh 1% and Pol kappa inh -5%.
`COc1cc(/C=C2\C(=O)N(c3ccc(S(N)(=O)=O)cc3)N=C2C)ccc1OC(=O)c1ccco1` gave POLH inh -13%, FEN1 inhibitor -16%, POLI inh 2.5µM*, Pol beta inh inconclusive, WRN helicase inh -16%[11.6 µM] and Pol kappa inh 1%.
COc1cc(/C=C2\COC/C(=C\c3cc(OC)c(OC)c(OC)c3)C2=O)cc(OC)c1OC was read as POLH inh inconclusive, FEN1 inhibitor -10%, POLI inh 11µM*, Pol beta inh -2%, WRN helicase inh -18% and Pol kappa inh -21%.
`O=C1C=C(c2ccccc2)OC(c2ccccc2)O1` (centres undefined) gave POLH inh -24%, FEN1 inhibitor 2%, POLI inh 116%, Pol beta inh 11µM*, WRN helicase inh -1% and Pol kappa inh -20%.
Screening O=c1c(C(c2nnnn2C2CCCCC2)N2CCCCC2)coc2ccc(Cl)cc12 (centres undefined) returned POLH inh -13%, FEN1 inhibitor -7%, POLI inh 8%, Pol beta inh 100µM*, WRN helicase inh 1% and Pol kappa inh -9%.
`COC1=C(Nc2ccc(OC)cc2)C(=O)c2ccccc2C1=O` gave POLH inh -8%, FEN1 inhibitor -15%, POLI inh inconclusive, Pol beta inh inconclusive, WRN helicase inh -10%[57.1 µM] and Pol kappa inh -5%.
`Cc1ccc(C(=O)Oc2cc(-c3ccc4c(c3)OCO4)cc(=O)c3c(C)oc(C)c23)cc1` gave POLH inh 79µM*, FEN1 inhibitor 7%, POLI inh inconclusive, Pol beta inh -19% and Pol kappa inh -32%.
Screening Cc1cc(Br)ccc1OCC(=O)NNC(=O)C(=O)Nc1ccccc1 returned POLH inh -16%, FEN1 inhibitor -13%, POLI inh inconclusive, Pol beta inh 28µM*, WRN helicase inh -23% and Pol kappa inh -19%.
Screening CCn1ccnc1CN(C)Cc1nc(-c2cccc(Cl)c2)no1 returned POLH inh -19%, FEN1 inhibitor -2%, POLI inh 58%, Pol beta inh 55%, WRN helicase inh 8% and Pol kappa inh 0%.
Screening COC(=O)CCCC1=CC2=C(c3ccccc3)C(=O)C(C)(OC(=O)C3CCCC3)C(=O)C2=CN1C1CCCC1 (centres undefined) returned POLH inh -4%, FEN1 inhibitor -10%, POLI inh 44%, Pol beta inh 6%, WRN helicase inh -2% and Pol kappa inh -5%.
Screening COc1ccc(NC(=S)Nc2ccc3nsnc3c2)cc1 returned POLH inh 7.1µM*, FEN1 inhibitor inconclusive, POLI inh 3.5µM*, Pol beta inh 0%, WRN helicase inh inconclusive and Pol kappa inh 0%.
`NC(=O)CC[C@@H]1NC(=O)[C@H](CO)NC(=O)c2cc([N+](=O)[O-])cc(I)c2NCCCC[C@@H](C(N)=O)NC(=O)[C@H](Cc2ccc(O)cc2)NC1=O` gave POLH inh -20%, FEN1 inhibitor 13%, POLI inh inconclusive, Pol beta inh 2%, WRN helicase inh -14% and Pol kappa inh -21%.
For COc1cc(-c2oc3cc(O)ccc3c(=O)c2O)ccc1O the results were Pol kappa inh -10%[60.1 µM].
CC(=O)NC1=NN(C(C)=O)C(C)(c2ccc3ccccc3c2)S1 (centres undefined) was read as POLH inh -19%, FEN1 inhibitor -4%, POLI inh 11%, Pol beta inh 1%, WRN helicase inh 5% and Pol kappa inh -5%.
Screening CC1CCN(Cc2cc(=O)oc3cc(O)c(Cl)cc23)CC1 returned POLH inh -1%, FEN1 inhibitor -16%, POLI inh inconclusive, Pol beta inh 5%, WRN helicase inh 2% and Pol kappa inh -1%.
O=C(CCCOc1ccccc1)Nc1cccc([N+](=O)[O-])c1 was read as POLH inh -22%, FEN1 inhibitor 4%, POLI inh 61%, Pol beta inh 15%, WRN helicase inh -6% and Pol kappa inh -15%.

Screening results from PubChem BioAssay.
